FBA Mtb inh: inhibitors of M. tuberculosis fructose-bisphosphate aldolase. inhibition, % at 1 µM. purified M. tuberculosis FBA, fluorescence read-out. AID 588726. 360,000 tested, 2.3% active. P9WQA3; in the data active means inhibition above about 27%;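 further: 0% = vehicle and 100% = reference inhibitor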
Target sequence (P9WQA3 whole entry, looked up): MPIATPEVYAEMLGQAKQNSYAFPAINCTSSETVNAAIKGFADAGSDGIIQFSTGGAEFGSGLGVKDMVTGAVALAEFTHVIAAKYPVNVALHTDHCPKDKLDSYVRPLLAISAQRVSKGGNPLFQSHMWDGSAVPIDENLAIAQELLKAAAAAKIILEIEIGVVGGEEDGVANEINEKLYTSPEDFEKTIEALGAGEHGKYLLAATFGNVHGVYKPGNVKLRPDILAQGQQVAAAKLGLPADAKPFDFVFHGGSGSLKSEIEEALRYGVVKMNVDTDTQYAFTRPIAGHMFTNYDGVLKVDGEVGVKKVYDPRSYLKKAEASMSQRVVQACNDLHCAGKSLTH
Vc quorum ag: quorum light induction in luxS cqsA deficient V. cholerae; V. cholerae BH1578 lux reporter, luminescence, 6 h; activation, % at 18.7 µM; 350,000 tested, 0.16% active; AID 588436; in the data active means activation mostly above about 9.7%, no sharp cut-off
CCHFV vOTU inh: blocks the CCHF virus ovarian tumor domain protease. inhibition, % at 11.5 µM. CCHFV vOTU protease, Pep-AMC fluorescence. 370,000 tested, 0.55% active; further: 0% = vehicle wells with enzyme and 100% = no enzyme wells
GDH-TPI inh: inhibits GDH-TPI coupling enzymes, artifact for Mtb FBA screen; GDH-TPI coupled enzyme counterscreen, NADH absorbance; 360,000 tested, 1.2% active; AID 588335; inhibition, % at 4.8 µM;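 further: 0% = DMSO wells and 100% = wells lacking the enzyme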
* = called active by the depositor; i = inactive; nt = not tested or not shown; + = active, no number. Rows were chosen to be rich in hits. Some 3.9% of all compounds tested hit in one or more screens of this group. Unless noted, no stated cut-off is given here; in the data, active means inhibition above about 30%; inactive means the rest.

SMILES	FBA Mtb inh	Vc quorum ag	CCHFV vOTU inh	GDH-TPI inh
COc1ccc2oc(C(=O)NN3C(C)CCCC3C)c(C)c2c1 (centres undefined)	1	-1	1	-3
O=C(CSc1ccc([N+](=O)[O-])cn1)Nc1nccs1	-3	0	2	34*
C=CCNC(=O)c1ccc(-c2nc3ccccc3nc2-c2ccccc2)cc1	9	0	2	12
Cc1nnc2sc(-c3ccc(NC(=O)c4ccc(-c5ccc(Cl)cc5Cl)o4)cc3)nn12	4	-2	-16	-2
CCNC(=S)NNC(=O)c1cc(-c2cccc(OC)c2)nc2ccccc12	-1	0	-7	0
O=C(CNC(=O)c1cccc(F)c1)OCCOc1cccc(Cl)c1	-2	-5	-5	5
c1cnn(-c2cncc(-n3cccn3)n2)c1	16	1	-9	32*
COc1ccc(C=CC(C)=NNC(=O)c2ccncc2)cc1	0	-1	16	54*
C/C(=N\NC(=O)c1ccc(NS(=O)(=O)c2cccs2)cc1)c1ccncc1	1	0	-2	32*
Cc1ccc(CNC(=O)c2ccccc2N(C)S(C)(=O)=O)cc1	3	-1	5	9
CC1CCCC(C)N1C(=O)COC(=O)c1ccc([N+](=O)[O-])o1 (centres undefined)	-2	i	15	-2
O=S(=O)(Nc1nc2c(s1)CCCC2)c1ccc2ccccc2c1	-2	17*	1	-2
O=C(Cc1ccccc1)c1ccc(O)cc1O	3	i	0	38*
Cc1c(C#N)c(=O)oc2ccc3ccccc3c12	115*	nt	-146	6
CC1(C)SC(=S)N(/N=C/c2ccc(O)cc2)C1N(O)C(=O)Nc1ccc([N+](=O)[O-])cc1 (centres undefined)	-1	i	2	35*
CCN(Cc1ccccc1)S(=O)(=O)c1cc(C(=O)NCCCN(C)C)ccc1OC	-1	i	-8	4
O=C1NC2c3ccccc3C(=O)N2c2c1cnn2-c1ccccc1 (centres undefined)	5	-1	5	2
O=C(NCc1ccco1)C(C(=O)c1ccc(F)cc1)n1ccccc1=O (centres undefined)	2	0	10	2
Nc1ccc2c(c1)oc1ccccc12	57*	i	-12	13
Cc1cc(/C=C(/C#N)c2cccc(F)c2)c(C)n1-c1cccnc1	-2	0	-6	38*
Cc1cc(C)nc(N/N=C/c2ccc(N3CCOCC3)cc2)n1	0	i	8	35*
Cc1ccccc1NC(=O)C1CC(=O)N(c2ccc3c4c(cccc24)CC3)C1 (centres undefined)	0	25*	-6	8
CNC(=O)/C(C#N)=C/c1c(N2CCN(c3cccc(Cl)c3)CC2)nc2c(C)cccn2c1=O	25	-1	-16	11
Clc1ccc2nc(-c3ccccc3)cn2c1	5	0	-4	5
O=C(NNS(=O)(=O)c1ccccc1)c1ccccc1-n1cccc1	-1	0	-6	4
SMILES	FBA Mtb inh	Vc quorum ag	CCHFV vOTU inh	GDH-TPI inh
Cc1ccc([C@@H]2C[C@H]3[C@@H](CN2S(=O)(=O)c2ccc(C)cc2)C(=O)C[C@@H](c2ccc(Cl)cc2)N3S(=O)(=O)c2ccc(C)cc2)cc1	1	0	10	5
NS(=O)(=O)c1ccc(-c2ccc(C=O)o2)cc1	5	0	-1	34*
Cc1cc(/C=C2/C(=N)N3C(=NC2=O)SN=C3S(C)(=O)=O)c(C)n1-c1ccc(F)cc1	6	0	5	6
OCCN(CCO)c1ncnc2c1sc1nc(N3CCOCC3)c3c(c12)CCCC3	7	0	2	26
COc1ccc(CCNc2oc(-c3ccc(OC)c(OC)c3)nc2P(=O)(OC)OC)cc1OC	165*	i	-85	19
Cc1ncc([N+](=O)[O-])n1CC(=O)Nc1ccccc1Cl	-4	i	2	2
Cc1c(CC(=O)NC(C)C)c(=O)oc2cc3c(cc12)CCC(C)(C)O3	+	2	-172	22
CC(C)(C)c1ccc(Nc2n[nH]c3ccccc23)cc1	12	nt	5	nt
CCOC(=O)c1c(S(=O)(=O)N2c3ccccc3CC2C)c(C)n(C)c1C (centres undefined)	2	-6	14	2
CCOC(=O)c1sc(NC(=O)CSc2ccccn2)c(C#N)c1C	2	i	-11	5
COCCCn1c(C(C)C)nc2oc3cc(OC)ccc3c(=O)c2c1=O	-2	-6	-1	-11
Oc1cc2ccccc2cc1-c1n[nH]c(=S)o1	6	i	5	18
COc1ccc(/C=C(/C(=O)c2ccc(Cl)cc2Cl)n2cncn2)cc1	-4	i	-1	32*
NC(=O)C(C(=O)/C=C/c1ccc(Cl)cc1)=C1SCCS1	3	-4	3	44*
CC1(C)Cc2c(c(N3CCCC3)nc3sc4c(N5CCN(CCO)CC5)ncnc4c23)CO1	10	i	-1	33*
COc1ccc(NC(=O)C2=CC(c3ccc(C)cc3)=NS(=O)(=O)N2C)cc1	2	i	9	28
O=c1[nH]cccc1-c1nc2ccccc2n1Cc1ccccc1F	122*	i	-88	5
COc1ccccc1-c1nnc(-c2ccc(C)cc2)o1	15	-1	3	-5
COc1ccc(C(=O)NNC(=S)NC(=O)c2cc(-c3ccccc3)nc3ccccc23)cc1	2	-1	16	33*
COc1ccc(/C=C(/NC(=O)c2ccccc2)C(=O)N/N=C/c2cccs2)cc1OC	-2	2	-2	69*
Cc1ccsc1/C=C(\C#N)C(=O)NCc1ccco1	-4	0	-2	32*
CSc1nnc(-c2cc3c(s2)-c2ccccc2CC3)o1	+	-1	-175	17
CC(=NCCCN(C)C)C1=C(O)c2ccccc2C1=O	2	17*	18	24
CC(=O)NC1(C(F)(F)F)NC(=O)N(CC(C)C)C1=O (centres undefined)	-3	-1	5	-3
O=C(NCCCN1CCOCC1)c1cc2c(s1)CCCC2	2	i	10	6
Cc1cccn2c(=O)c3cc(C(=O)NCC4CCCO4)c(=N)n(C4CCCC4)c3nc12 (centres undefined)	+	0	-345	11
Cc1ccc(C(=O)Nc2sc3c(c2C(=O)O)CCCCC3)o1	17	i	26	21
CCCCNc1c(-c2ccc(-c3ccc(C(C)=O)cc3)c(OC)c2)nc2cc(C)ccn12	8	i	13	19

Source: PubChem (several laboratories)
